The whole screen tested about 290,000 compounds, of which about 11,000 (3.8%) were called active.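 How the source made its calls: active means mean replicate inhibition above about 79%, with every replicate also reaching it (limit read from the data); inconclusive means only one of the two criteria met; inactive means mean below limit and not every replicate reaching it.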 The full list was thinned out, with actives kept by preference.

93 compounds from PubChem BioAssay AID485317 (Broad Institute, 2010) can be followed below.

The target of the assay is FAD-linked sulfhydryl oxidase ALR (Homo sapiens) (UniProt P55789). As to the kind of experiment: inhibitors of human ALR sulfhydryl oxidase, primary screen, biochemical, H2O2 detection, HRP-luminol luminescence, single point (AID 485317). The note with it: purified ALR, DTT oxidation, stronger effect = higher value, concentration not given here.
Chain of FAD-linked sulfhydryl oxidase ALR (Homo sapiens) (P55789 whole entry, looked up): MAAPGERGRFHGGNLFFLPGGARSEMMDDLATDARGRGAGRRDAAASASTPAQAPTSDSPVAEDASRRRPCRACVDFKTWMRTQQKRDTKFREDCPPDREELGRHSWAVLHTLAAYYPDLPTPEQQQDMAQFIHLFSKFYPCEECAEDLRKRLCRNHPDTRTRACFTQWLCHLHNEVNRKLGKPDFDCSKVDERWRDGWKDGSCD
The inhibition is the change of the read-out against control, counted positive when it falls. With `O=C(COC(=O)c1ccc(O)cc1O)c1ccc2c(c1)OCCO2`, the inhibition is 9.5% (inactive).

On to `CN1C(=O)c2cccc3c(N)ccc(c23)C1=O`, for which the inhibition is -15.1% (inactive). To `COc1ccc(C(=O)NC2CC(C)(C)Cc3c2cnn3-c2ccccc2)c(OC)c1` (stereo not drawn) belongs 0.864% (inactive). With `Cc1cccc(C(=O)NNC(=O)c2cccc([N+](=O)[O-])c2)c1` the figure was 2.77% (inactive); with `COc1cc(C(=O)NCC(c2ccco2)N2CCCC2)ccc1OCc1ccccc1` (stereo not drawn), -2.39% (inactive). In the case of `Cc1ccc(-c2nc(C)sc2CC(=O)O)cc1`, the inhibition is 99.3% (active). To `CC(C)(C)OC(=O)C[C@@H]1C/C=C\C[C@@H](CC(=O)N[C@H](CO)Cc2ccccc2)C(=O)NC[C@@H](c2ccccc2)OC1=O` belongs -0.924% (inactive); to `O=C(CN1C(=O)NC2(CCCC2)C1=O)OCCOc1ccc(F)cc1`, -0.86% (inactive); to `Oc1ccc(/C=N/NC2=NCCCCC2)c(O)c1`, 81.4% (active). To `CC1CCN(C2=NC(=O)/C(=C/c3cn[nH]c3-c3ccccc3)S2)CC1` belongs 28.2% (inactive); to `COc1ccccc1-c1c(C#N)c(N)nc2c1CCC2`, 0.706% (inactive); to `Cc1ccc(-c2csc(NC(=O)C3=COCCO3)n2)cc1C`, 83.7% (active). On to `Cc1ccc(OCc2cc(C(=O)N(C)CCn3ccnc3C)no2)cc1C`, for which the inhibition is -0.532% (inactive).

For the compound `CCCCn1c(N)c(N(CCOC)C(=O)c2cccc(S(=O)(=O)N3CCCCC3)c2)c(=O)[nH]c1=O`, the inhibition was -6.18% (inactive). With `O=C(NCCc1ccccc1)c1ccc2c(c1)N(Cc1ccccc1)CCS2` the figure was 10.1% (inactive); with `COc1ccc(/C=C(\C#N)C(=O)OCC(=O)N(C)C2CCS(=O)(=O)C2)cc1` (stereo not drawn), 5.52% (inactive).

Take `C#CCNC(=O)[C@H](Cc1ccc(C(=O)c2ccccc2)cc1)NC(=O)OC(C)(C)C`: the inhibition is -2.67% (inactive).

Regarding `CCN(CC(=O)NCc1ccc(F)cc1)S(=O)(=O)c1ccc(Cl)s1`, the inhibition was -4.96% (inactive). To `COc1ccc(NC(=O)CSc2nncc(=O)n2N)cc1OC` belongs 87% (active); to `CO/N=C(\C(=O)N[C@@H]1C(=O)N2C(C(=O)O)=C(COC(C)=O)CS[C@H]12)c1csc(N)n1` (stereo in doubt), -8.83% (inactive); to `CC(NC(=O)C(C)(C)C)C(c1cccs1)N1CCN(Cc2ccccc2)CC1` (stereo not drawn), -4.94% (inactive). To `CC1CCC(NC(=O)CNC(=O)c2ccc3ccccc3c2)CC1` (stereo not drawn) belongs -7.47% (inactive). To `COc1ccc(C(=O)NCC(=O)N/N=C/c2ccc([N+](=O)[O-])o2)cc1OC` belongs -60.3% (inactive). Regarding `Cc1ccc(CNC(=O)CC(NC(=O)c2ccccc2)c2ccccc2)cc1` (stereo not drawn), the inhibition is 1.43% (inactive). On to `Cc1ccc(OCc2nc3ccccc3n2C)cc1`, for which the inhibition was -6.95% (inactive). With `CCOc1ccc(-c2nc(C)sc2CC(=O)O)cc1` the figure was -6.6% (inactive); with `Cc1ccc(S(=O)(=O)NC[C@H]2O[C@@H](n3cnc4c(N)ncnc43)[C@H](O)[C@@H]2O)s1`, 1.77% (inactive). Regarding `Nc1nc(-c2ccccc2)cc(-c2ccccc2)n1`, the inhibition is -2.58% (inactive). Turning to `Cc1c(NC(=O)C(C)OC(=O)c2c3c(nc4ccccc24)CCC(C)C3)c(=O)n(-c2ccccc2)n1C` (stereo not drawn), the inhibition was 18% (inactive). To `CN(C)CC(O)COc1ccc(C(C)(C)c2ccc(OCC(O)CN(C)C)cc2)cc1` (stereo not drawn) belongs -9.59% (inactive); to `O=C(C1CCCN(S(=O)(=O)c2ccccc2)C1)N1CCN(c2ccc(F)cc2)CC1` (stereo not drawn), 19.8% (inactive). Regarding `Cc1ccc(Cc2nnc(SCC(=O)Nc3ccc(C)cc3C)[nH]c2=O)cc1`, the inhibition is -13.1% (inactive). To `N#C/C(=C\c1ccc(N2CCOCC2)o1)C(=O)N1CCOCC1` belongs 83.6% (active).

As to `COc1cc(/C=N/NC(=O)c2cc(C)n(-c3ccc(F)cc3)c2C)cc(OC)c1O`, the inhibition was 64% (inactive). With `COc1ccccc1C(CNC(=O)c1cccc(S(=O)(=O)Nc2ccc(F)cc2)c1)N(C)C` (stereo not drawn) the figure was -11.3% (inactive); with `NC(=O)NC(CC(=O)NNC(=O)c1ccccn1)c1ccc(Cl)cc1` (stereo not drawn), -14% (inactive).

On to `COc1ccc(NC(=O)CSc2nnc(Cc3ccccc3)c(=O)n2N)cc1`, for which the inhibition is 98.6% (active).

On to `CCC(C)(C)NC(=O)C1c2ccccc2Oc2ccccc21`, for which the inhibition is -6.09% (inactive). As to `C[C@H](CO)N1C[C@H](C)[C@@H](CN(C)C(=O)NC2CCCCC2)Oc2ccc(NC(=O)c3ccncc3)cc2C1=O`, the inhibition is -4.41% (inactive).

On to `O=C(NN=Cc1ccc(N2CCOCC2)cc1)c1cc2ccccc2cc1O`, for which the inhibition was 11.6% (inactive).

Turning to `COc1ccc(NC(=O)CN(C)C(=O)c2cc(-c3ccc(C)o3)nc3ccccc23)cc1`, the inhibition is -3.77% (inactive).

Consider `COc1ccccc1C(=O)COC(=O)COc1ccc(C#N)cc1`, for which the inhibition was 10.4% (inactive). In the case of `COc1ccc(OC)c(/C=C/C(=O)c2ccc3c(c2)OCO3)c1`, the inhibition was 3.84% (inactive). To `Cc1cc(-c2n[nH]c(=S)n2-c2ccc(C)c(C)c2)no1` belongs 96% (active); to `C=CCSc1nnc(N2C(=O)C(O)=C(C(=O)c3ccco3)C2c2ccc(F)cc2)s1` (stereo not drawn), 98% (active); to `CCOc1ncccc1C(=O)OCC(=O)Nc1cccc(S(=O)(=O)N2CCCCCC2)c1`, 0.144% (inactive).

On to `COc1ccc(C(=O)COC(=O)c2c(C)noc2C)cc1Cl`, for which the inhibition is 1.08% (inactive).

Take `CN(C)CCCNC(=O)c1ccc2[nH]c3ccccc3c2c1`: the inhibition is -6.4% (inactive).

For `COc1ccc(-c2nnc(SC(=O)N3c4ccccc4Sc4ccccc43)o2)cc1`, the inhibition was 94.9% (active).

With `COc1ccc(C(=O)OCC(=O)NCCCc2ccccc2)cc1OC`, the inhibition is 1.14% (inactive). With `c1ccc(Nc2n[nH]nc2-c2ccccc2)cc1`, the inhibition was 100% (active). Regarding `Cc1cc(NC(=O)CSc2nnc(-c3ccco3)n2N)no1`, the inhibition is -0.748% (inactive).

In the case of `O=C(O)CC1=C(Nc2ccccc2)C(=O)N(c2ccccc2)C1c1ccc(Cl)cc1` (stereo not drawn), the inhibition is 96.7% (active). With `Cc1ccc(OCc2n[nH]c(=S)n2-c2ccc(C)cc2)cc1` the figure was 47.3% (inactive); with `Cc1ccc2nc(N3C(=O)C(O)=C(C(=O)c4ccco4)C3c3cccc(O)c3)sc2c1` (stereo not drawn), 71.5% (inactive); with `COc1ccc(N2CCN(C(=O)CCNC(=O)c3ccc(Br)cc3)CC2)cc1`, -0.657% (inactive). Consider `O=C(NCC1CCCO1)c1cc2c([nH]c3ccccc32)c(-c2ccc(F)cc2)n1` (stereo not drawn), for which the inhibition is 96.9% (active).

As to `O=C(CN1CCOc2ccccc21)N1CCC(Cc2ccccc2)CC1`, the inhibition is 98.1% (active).

Consider `COc1cc(N)c(Cl)cc1C(=O)OCC(=O)c1ccc2c(c1)NC(=O)CO2`, for which the inhibition is 1.9% (inactive). With `Cc1ccc(Nc2c3c(nc4ccccc24)CCC3)cc1` the figure was 98.4% (active). To `Nc1nnnn1CC(=O)N/N=C/c1ccc(-c2cccc(Cl)c2)o1` belongs -10.4% (inactive); to `COC(C/C=C/C(=O)[C@@H](C)OCc1ccccc1)OC`, 55.7% (inactive). Consider `Cc1ccnc(SCC(=O)Nc2cccc(S(=O)(=O)N3CCOCC3)c2)n1`, for which the inhibition is -3.28% (inactive). As to `Cc1ccc(N2C(=O)SC(N(CC(=O)O)c3ccc(C)cc3)C2=O)cc1` (stereo not drawn), the inhibition was 0.583% (inactive). As to `Cc1cc(OC(C)C(=O)Nc2ccc(S(=O)(=O)Nc3onc(C)c3C)cc2)cc(C)c1Cl` (stereo not drawn), the inhibition was 97.6% (active). `Cc1ccc(NC(=O)CSc2nnc(COc3ccccc3C)o2)cc1`: the inhibition is -0.274% (inactive). With `COCCn1c(SCC(=O)Nc2ccccc2F)nc2c(c1=O)SCC2` the figure was 23.5% (inactive). With `CC(=O)c1ccc(NC(=O)CSc2nc3ccccc3c(=O)n2CCCN2CCOCC2)cc1` the figure was 23.1% (inactive). To `CCOc1ccc2[nH]c(C(=O)N/N=C/c3cccc(OC)c3OC)cc2c1` belongs -44.7% (inactive); to `COc1cc(/C=N/n2c(C)n[nH]c2=S)ccc1OCc1ccccc1`, 97% (active); to `COc1ccc(NCCc2ccccn2)cc1`, 99.8% (active).

`CC(C)n1c(COc2ccccc2)nc2ccccc21`: the inhibition is 14.1% (inactive).

Take `O=C(COC(=O)c1ccccn1)NNC(=O)c1ccc(Br)cc1`: the inhibition was -1.13% (inactive). Regarding `Cc1cc(C)c(C)c(S(=O)(=O)Nc2cccnc2)c1C`, the inhibition is -4.67% (inactive). For the compound `CCC(C)N(C(=O)COC(=O)c1nc(Cl)ccc1Cl)C1CCS(=O)(=O)C1` (stereo not drawn), the inhibition was 0.398% (inactive). With `COc1ccc(C(CNC(=O)c2ccc(S(=O)(=O)Nc3ccccc3C)cc2)N2CCOCC2)cc1` (stereo not drawn) the figure was 1.74% (inactive); with `COc1cc(C(=O)Nc2ncccc2C)ccc1OCC(=O)N1CCOCC1`, -1.3% (inactive). To `C=CCn1c(CSc2nc3ccccc3s2)nnc1SCC(=O)NCc1ccco1` belongs 60.8% (inactive); to `COc1cc(NC(=O)c2[nH]cnc2C(N)=O)cc(C(=O)Nc2cccc(C(F)(F)F)c2)c1`, -4.54% (inactive).

Regarding `CN1CCN(C2Cc3ccc(Cl)cc3Sc3ccc(F)cc32)CC1` (stereo not drawn), the inhibition was 4.93% (inactive). For the compound `CC(OC(=O)CNC(=O)c1ccco1)C(=O)Nc1ccc(Cl)cn1` (stereo not drawn), the inhibition was -1.13% (inactive). To `CN1c2ccc([N+](=O)[O-])cc2C(C)(C)C12C=Cc1cc(C(=O)O)ccc1O2` (stereo not drawn) belongs 97.9% (active); to `CCOc1cc(C(=O)Nc2ccc(S(=O)(=O)Nc3cnc4ccccc4n3)cc2)cc(OCC)c1OCC`, 27.5% (inactive); to `Cc1cc(C(=O)CCC(=O)NNC(=O)c2ccccc2O)c(C)s1`, 8.1% (inactive).

As to `COc1ccc(Nc2cc(Cl)ccc2C(=O)O)cn1`, the inhibition is 98.7% (active). To `CN(C(=O)COC(=O)c1ccc(Br)o1)c1c(N)n(Cc2ccccc2)c(=O)[nH]c1=O` belongs -5.35% (inactive); to `COc1ccccc1-c1nnc(-c2ccc(F)cc2)o1`, 2.91% (inactive). To `CCOC(=O)Cc1csc(NC(=O)CSc2nc(C)cc(=O)[nH]2)n1` belongs 98.7% (active); to `N#CC1(NC(=O)COC(=O)Cc2n[nH]c(=O)c3ccccc23)CCCCC1`, -18.6% (inactive).

In the case of `COc1ccc(-c2nc3c(s2)CCc2onc(-c4ccc(Br)cc4)c2-3)cc1`, the inhibition is -11% (inactive). `Cc1cccc(N=C2NC(=O)/C(=C/c3cn(C)c4ccccc34)S2)c1`: the inhibition was -1.56% (inactive). Consider `COc1ccc(C2=Nn3c(nnc3-c3ccccc3OC)SC2)cc1OC1CCCC1`, for which the inhibition is 0.67% (inactive).

Turning to `Cn1c(Nc2cccc(Cl)c2)nc2ccccc21`, the inhibition is 10.5% (inactive).
